The text below walks through data of PubChem BioAssay (NCI).

Molecules are shown by their SMILES. This is part of a sample that, as a whole, favours compounds with a hit. Of some 83,000 tested, about 20% had one in any assay.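 The endpoint reported here, percent growth, reads 100 for growth as untreated, 0 for no net growth and -100 for all cells dead.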 A number with no mark means an inactive call. Calls of active or inactive are those of the source. Rule for the calls: active = growth percent below 10; inactive = the rest.

Test systems include SR leukemia; RPMI-8226 leukemia; OVCAR-8 ovarian; OVCAR-5 ovarian; OVCAR-4 ovarian; SK-OV-3 ovarian; IGROV1 ovarian; OVCAR-3 ovarian; HS 578T breast; NCI/ADR-RES ovarian.
Holding throughout (experiment): NCI-60 one-dose screen, 48 h (100 = growth as untreated, 0 = no growth, -100 = all killed)
Common to all, as to settings: 10 µM unless noted

Turning to `Cc1cc(C)c(C=O)c(C)c1`, the growth in the assay with SR leukemia is 105%; in the assay with RPMI-8226 leukemia, 89.8%; with OVCAR-8 ovarian, 94.2%; with OVCAR-5 ovarian it was 98.5%; with OVCAR-4 ovarian it was 108%; in the assay with SK-OV-3 ovarian, 74.7%. The growth is 111% in the assay with IGROV1 ovarian, 107% with OVCAR-3 ovarian, 104% in the assay with HS 578T breast and 107% in the assay with NCI/ADR-RES ovarian.
Turning to `Cc1cccc(Oc2ccc(Nc3ncnc4ccc(NC(=O)CN(C)C)cc34)cc2Cl)c1`, the growth was 1.9% (active) with SR leukemia; 46.6% with RPMI-8226 leukemia; 57.3% in the assay on OVCAR-8 ovarian; 60.9% in the assay on OVCAR-5 ovarian; 45.2% with OVCAR-4 ovarian; 16% in the assay on SK-OV-3 ovarian. Further, the growth is 3.8% (active) with IGROV1 ovarian, 40.7% in the assay on OVCAR-3 ovarian, 68% in the assay with HS 578T breast and 47.2% in the assay on NCI/ADR-RES ovarian.
In the case of `COc1ccc(NS(=O)(=O)c2ccc(C)cc2)c([N+](=O)[O-])c1`, the growth in the assay on SR leukemia was 100%; in the assay on RPMI-8226 leukemia it was 96.7%; in the assay with OVCAR-8 ovarian, 104%; in the assay on OVCAR-5 ovarian it was 106%; in the assay on OVCAR-4 ovarian it was 115%; with SK-OV-3 ovarian, 105%. Besides, the growth with IGROV1 ovarian is 102%; in the assay with OVCAR-3 ovarian it was 106%; with HS 578T breast it was 95.7%; with NCI/ADR-RES ovarian it was 95.9%.
As for `COC(=O)Nc1ccc(NC(=O)OC)cc1`, the growth in the assay on SR leukemia is 105%; in the assay on RPMI-8226 leukemia it was 89.4%; with OVCAR-8 ovarian it was 94.6%; in the assay with OVCAR-5 ovarian it was 114%; with OVCAR-4 ovarian, 112%; with SK-OV-3 ovarian it was 90.9%. The growth with IGROV1 ovarian is 120%; in the assay with OVCAR-3 ovarian it was 111%; with HS 578T breast, 102%; with NCI/ADR-RES ovarian it was 104%.
Consider `O=C(CN1CCOCC1)Nc1ccc2ncnc(Nc3ccc(Oc4cccc(F)c4)c(Cl)c3)c2c1`, for which the growth in the assay on SR leukemia was 84.1%; in the assay on RPMI-8226 leukemia, 55.7%; in the assay with OVCAR-8 ovarian it was 68.6%; with OVCAR-5 ovarian it was 68.7%; in the assay on OVCAR-4 ovarian, 73.4%; with SK-OV-3 ovarian, 13.9%. The growth with IGROV1 ovarian is 19.9%; with OVCAR-3 ovarian, 55.6%; in the assay on HS 578T breast it was 86.6%; with NCI/ADR-RES ovarian, 60%.
For `COc1cc(C2CC(c3cccc(Nc4ccncc4)c3)=NN2c2ccc(Cl)cc2)cc(OC)c1OC` (stereo not given), the growth with SR leukemia was 2.48% (active); in the assay with RPMI-8226 leukemia, -18.7% (active); in the assay on OVCAR-8 ovarian it was -26.5% (active); in the assay on OVCAR-5 ovarian, 72.1%; in the assay on OVCAR-4 ovarian, 6.52% (active); in the assay on SK-OV-3 ovarian, 64.5%. In addition, the growth with IGROV1 ovarian is 4.16% (active); in the assay on OVCAR-3 ovarian, -25.3% (active); with HS 578T breast, 27.8%; in the assay with NCI/ADR-RES ovarian it was 42.7%.
As for `COc1ccc2c(Nc3ccc(NS(C)(=O)=O)cc3)c3ccccc3nc2c1`, the growth with SR leukemia was -11.6% (active); in the assay on RPMI-8226 leukemia it was 1.1% (active); in the assay with OVCAR-8 ovarian, 8% (active); in the assay on OVCAR-5 ovarian, 4.43% (active); in the assay with OVCAR-4 ovarian it was 11.8%; in the assay with SK-OV-3 ovarian, 20.5%. In addition, the growth is 3.52% (active) in the assay with IGROV1 ovarian, -22.3% (active) in the assay on OVCAR-3 ovarian, -17.1% (active) with HS 578T breast and 32.7% with NCI/ADR-RES ovarian.
For the molecule `Cc1ccccc1CNc1ccc(N2CCOCC2)cc1`, the growth with SR leukemia is 86.3%; in the assay on RPMI-8226 leukemia, 110%; in the assay with OVCAR-8 ovarian it was 96.3%; with OVCAR-5 ovarian it was 103%; in the assay with OVCAR-4 ovarian, 87.7%; in the assay on SK-OV-3 ovarian, 131%. For the same molecule, the growth in the assay with IGROV1 ovarian is 108%; in the assay with OVCAR-3 ovarian it was 101%; in the assay with HS 578T breast, 108%; in the assay on NCI/ADR-RES ovarian, 99.2%.
Take `CCOC(=O)c1c(SC)nn(-c2cc(=O)[nH]c3ccc(Br)cc23)c1N`: the growth in the assay on SR leukemia is 91%; in the assay on RPMI-8226 leukemia it was 101%; in the assay on OVCAR-8 ovarian, 95.6%; in the assay on OVCAR-5 ovarian, 112%; in the assay with OVCAR-4 ovarian it was 86.2%; in the assay with SK-OV-3 ovarian, 98.5%. Besides, the growth with IGROV1 ovarian is 102%; in the assay with OVCAR-3 ovarian, 105%; with HS 578T breast, 91.8%; with NCI/ADR-RES ovarian, 100%.
`COc1ccc(C(=O)c2cc3c(N)c(C(=O)Nc4ccc(Br)cc4)sc3nc2C)cc1`: the growth in the assay on SR leukemia was 51.5%; in the assay with RPMI-8226 leukemia, 77%; in the assay with OVCAR-8 ovarian, 37.2%; with OVCAR-5 ovarian, 88%; in the assay on OVCAR-4 ovarian, 0.804% (active); with SK-OV-3 ovarian, 62.1%. Moreover, the growth is 85.9% with IGROV1 ovarian, 65.4% in the assay with OVCAR-3 ovarian, 32.3% in the assay on HS 578T breast and 70% in the assay on NCI/ADR-RES ovarian.
Regarding `O=C(CCN1CCCC1)Nc1ccc2c(Nc3ccccc3)c3ccccc3nc2c1`, the growth in the assay with SR leukemia is -14.9% (active); with RPMI-8226 leukemia, -27.3% (active); in the assay on OVCAR-8 ovarian it was 7.5% (active); in the assay with OVCAR-5 ovarian, 20%; with OVCAR-4 ovarian, -4.97% (active); with SK-OV-3 ovarian, 23.8%. The growth is 13.5% in the assay with IGROV1 ovarian, -25% (active) in the assay with OVCAR-3 ovarian, 32.2% in the assay with HS 578T breast and 47.1% with NCI/ADR-RES ovarian.
As to `CN1C2CCC1CN(c1cnc(C(=O)Nc3cc(F)cc4cccnc34)cn1)C2`, the growth is 22.4% with SR leukemia; 44.5% in the assay with RPMI-8226 leukemia; 54.4% in the assay on OVCAR-8 ovarian; 70.3% in the assay with OVCAR-5 ovarian; 8.7% (active) in the assay on OVCAR-4 ovarian; 81.9% in the assay on SK-OV-3 ovarian. For the same molecule, the growth in the assay on IGROV1 ovarian is 6.34% (active); with OVCAR-3 ovarian it was 20.4%; with HS 578T breast it was 54.6%; in the assay with NCI/ADR-RES ovarian, 42.1%.
Take `Nc1nc(N)nc(NCc2ccccc2)n1`: the growth was 89% in the assay on SR leukemia; 107% in the assay on RPMI-8226 leukemia; 117% in the assay with OVCAR-8 ovarian; 103% in the assay with OVCAR-5 ovarian; 128% with OVCAR-4 ovarian; 115% in the assay with SK-OV-3 ovarian. The growth in the assay on IGROV1 ovarian is 109%; in the assay with OVCAR-3 ovarian, 105%; in the assay with HS 578T breast it was 120%; in the assay with NCI/ADR-RES ovarian it was 100%.
Take `COc1ccc2c(c1)OC13Oc4cc(OC)ccc4C=C1CCCC3=C2`: the growth is 4.94% (active) in the assay with SR leukemia; -20.6% (active) with RPMI-8226 leukemia; 47.7% with OVCAR-8 ovarian; 47.2% in the assay on OVCAR-5 ovarian; 55.2% with OVCAR-4 ovarian; 60.1% in the assay on SK-OV-3 ovarian. Moreover, the growth is 41.4% in the assay on IGROV1 ovarian, 5.62% (active) in the assay on OVCAR-3 ovarian, 45% in the assay on HS 578T breast and 21.6% with NCI/ADR-RES ovarian.
